# In ChEMBL document CHEMBL5308504, “Tm Shift (DSF) assay results for EUbOPEN Chemogenomics Library” (2023):
# Legend:
# Conditions in all cases: Compound concentration 20.0 uM, Protein concentration 2.0 uM, Result type QC Liability
# [1] = target: Tyrosine-protein kinase ABL1 (Homo sapiens) (UniProt P00519)
# [2] = target: Cyclin-dependent kinase 2 (Homo sapiens) (UniProt P24941)
# [3] = target: Casein kinase I isoform delta (Homo sapiens) (UniProt P48730)
# [4] = target: Glycogen synthase kinase-3 beta (Homo sapiens) (UniProt P49841)
# [5] = target: Mitogen-activated protein kinase 1 (Homo sapiens) (UniProt P28482)
# [6] = target: T1, Aurora kinase A (Homo sapiens) (UniProt O14965)
# T1 sequence (whole entry): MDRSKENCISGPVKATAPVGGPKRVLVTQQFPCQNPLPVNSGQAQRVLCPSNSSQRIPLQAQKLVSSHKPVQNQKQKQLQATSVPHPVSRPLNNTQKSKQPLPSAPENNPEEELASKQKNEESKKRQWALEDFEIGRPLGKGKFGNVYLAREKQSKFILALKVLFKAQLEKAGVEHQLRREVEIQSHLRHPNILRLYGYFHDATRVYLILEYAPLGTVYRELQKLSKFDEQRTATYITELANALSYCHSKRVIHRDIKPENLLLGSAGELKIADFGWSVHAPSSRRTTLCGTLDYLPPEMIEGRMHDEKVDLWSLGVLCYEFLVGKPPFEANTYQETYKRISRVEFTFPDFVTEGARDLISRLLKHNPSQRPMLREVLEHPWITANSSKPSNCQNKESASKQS
# Mitogen-activated protein kinase 1 (Homo sapiens), sequence (P28482 whole entry): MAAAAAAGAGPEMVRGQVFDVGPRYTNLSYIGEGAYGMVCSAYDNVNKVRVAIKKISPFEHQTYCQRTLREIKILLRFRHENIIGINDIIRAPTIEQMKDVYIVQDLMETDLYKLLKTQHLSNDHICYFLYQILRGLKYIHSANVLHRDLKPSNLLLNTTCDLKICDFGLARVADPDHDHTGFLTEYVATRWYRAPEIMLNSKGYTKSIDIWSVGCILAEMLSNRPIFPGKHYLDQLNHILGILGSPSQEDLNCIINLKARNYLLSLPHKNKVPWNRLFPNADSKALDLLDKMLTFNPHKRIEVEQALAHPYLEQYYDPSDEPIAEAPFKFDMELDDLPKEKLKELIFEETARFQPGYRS
# Casein kinase I isoform delta (Homo sapiens), sequence (P48730 whole entry, looked up, canonical isoform): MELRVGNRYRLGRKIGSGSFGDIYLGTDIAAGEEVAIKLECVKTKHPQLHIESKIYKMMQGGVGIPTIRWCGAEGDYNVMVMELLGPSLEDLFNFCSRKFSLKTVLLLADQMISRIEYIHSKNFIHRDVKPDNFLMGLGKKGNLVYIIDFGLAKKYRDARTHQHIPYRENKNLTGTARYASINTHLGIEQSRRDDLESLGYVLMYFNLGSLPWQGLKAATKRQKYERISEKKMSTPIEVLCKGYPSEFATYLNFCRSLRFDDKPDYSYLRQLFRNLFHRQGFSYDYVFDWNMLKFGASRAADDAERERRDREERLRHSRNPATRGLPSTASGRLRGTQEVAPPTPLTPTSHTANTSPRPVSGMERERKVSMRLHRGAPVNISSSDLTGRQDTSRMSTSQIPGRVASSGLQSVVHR
# Tyrosine-protein kinase ABL1 (Homo sapiens), sequence (P00519 whole entry): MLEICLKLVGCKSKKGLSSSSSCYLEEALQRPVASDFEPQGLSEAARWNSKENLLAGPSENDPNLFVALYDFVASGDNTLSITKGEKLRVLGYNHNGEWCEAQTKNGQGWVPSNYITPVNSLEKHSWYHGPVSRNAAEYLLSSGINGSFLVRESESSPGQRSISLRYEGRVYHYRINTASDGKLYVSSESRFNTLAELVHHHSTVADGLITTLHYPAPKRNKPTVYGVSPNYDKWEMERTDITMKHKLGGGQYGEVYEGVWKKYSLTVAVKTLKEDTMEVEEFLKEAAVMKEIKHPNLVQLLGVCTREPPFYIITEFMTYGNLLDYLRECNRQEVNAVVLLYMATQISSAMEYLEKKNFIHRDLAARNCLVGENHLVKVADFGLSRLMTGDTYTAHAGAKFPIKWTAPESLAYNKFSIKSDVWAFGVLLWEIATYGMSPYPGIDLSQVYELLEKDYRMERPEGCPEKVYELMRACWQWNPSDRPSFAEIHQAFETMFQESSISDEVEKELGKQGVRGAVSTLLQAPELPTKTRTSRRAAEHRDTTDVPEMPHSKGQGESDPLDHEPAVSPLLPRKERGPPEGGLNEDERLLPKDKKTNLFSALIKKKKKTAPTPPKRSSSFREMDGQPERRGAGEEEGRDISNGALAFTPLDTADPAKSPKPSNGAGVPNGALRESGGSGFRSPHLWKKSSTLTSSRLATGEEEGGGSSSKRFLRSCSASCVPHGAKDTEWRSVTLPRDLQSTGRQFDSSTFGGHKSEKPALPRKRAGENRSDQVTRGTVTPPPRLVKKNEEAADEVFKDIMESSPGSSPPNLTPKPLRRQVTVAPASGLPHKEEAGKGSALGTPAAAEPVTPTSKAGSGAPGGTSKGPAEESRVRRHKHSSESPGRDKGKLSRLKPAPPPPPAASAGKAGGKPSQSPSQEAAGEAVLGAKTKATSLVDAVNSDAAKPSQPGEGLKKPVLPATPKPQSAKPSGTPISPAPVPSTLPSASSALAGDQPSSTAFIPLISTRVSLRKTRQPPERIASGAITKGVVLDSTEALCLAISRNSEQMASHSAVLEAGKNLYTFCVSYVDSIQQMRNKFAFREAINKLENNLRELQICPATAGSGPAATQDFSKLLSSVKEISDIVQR
# Glycogen synthase kinase-3 beta (Homo sapiens), sequence (P49841 whole entry, looked up): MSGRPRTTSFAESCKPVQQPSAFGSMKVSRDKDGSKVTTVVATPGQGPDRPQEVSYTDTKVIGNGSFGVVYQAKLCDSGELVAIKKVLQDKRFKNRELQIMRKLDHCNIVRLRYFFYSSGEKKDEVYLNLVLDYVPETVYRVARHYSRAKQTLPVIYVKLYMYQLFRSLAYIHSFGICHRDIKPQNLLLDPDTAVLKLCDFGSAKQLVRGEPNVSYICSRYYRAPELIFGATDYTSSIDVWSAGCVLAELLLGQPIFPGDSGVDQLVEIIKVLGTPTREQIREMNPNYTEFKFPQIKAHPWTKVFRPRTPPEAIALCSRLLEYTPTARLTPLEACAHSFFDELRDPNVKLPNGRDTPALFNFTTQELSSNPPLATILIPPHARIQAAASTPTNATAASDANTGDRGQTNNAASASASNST
SMILES,ΔTm [1] [°C],ΔTm [2] [°C],ΔTm [3] [°C],ΔTm [4] [°C],ΔTm [5] [°C],ΔTm [6] [°C]
COc1ccccc1N1CCN(c2ncnc3c2cnn3-c2ccccc2)CC1,0.32,-0.17,0.84,-0.28,-0.07,-0.16
O=C(O)CCC/C=C\C[C@@H]1[C@@H](/C=C/[C@@H](O)COc2cccc(C(F)(F)F)c2)[C@H](O)C[C@@H]1O,0.54,0.59,0.07,0.65,-0.39,-0.25
COc1cccc(Cn2cc(C(=O)Nc3ccc(C)c(S(=O)(=O)N4CCOCC4)c3)c(-c3ccc(C)cc3)n2)c1,4.84,3.65,-0.33,1.92,-3.66,3.73
CC(=O)Nc1ncc(CN2CCC[C@H](Cc3cc(C)nc(C)c3)C2)s1,0.26,-0.34,-0.41,-0.15,0.35,0.39
COc1nc2ccc([C@@](O)(c3ccccc3)C3CCN(C(C)=O)CC3)cc2c(Cl)c1Cc1ccc(-n2cccn2)cc1,-0.06,-0.4,-0.56,-3.26,0.14,-0.6
COc1cc(N[C@@H]2CCCC[C@]2(O)C(F)(F)F)ccc1F,0.29,0.72,0.65,-0.31,0.4,-1.49
CC(C)C[C@H](NC(=O)[C@@H](O)[C@H](N)Cc1ccccc1)C(=O)O,-0.05,1.32,0.13,0.33,0.15,-0.07
CN[C@@H](C)C(=O)N[C@H](C(=O)N1CCC[C@H]1c1nc(C(=O)c2ccc(F)cc2)cs1)C1CCCCC1,0.09,0.27,0.62,-1.01,0.23,-1.15
CC[C@@H](CO)Nc1nc(Nc2cccc(NC(=O)C(C)(C)C)c2)ncc1F,1.74,1.9,0.38,3.34,0.54,9.07
CC(C)(O)[C@H]1CC[C@H](Nc2ccc3ncc(-c4cccc(C(F)(F)F)c4)n3n2)CC1,0.38,1.53,3.57,2.41,0.62,0.74
CCN(CC)C(=O)C1CN2CCc3cc(OC)c(OC)cc3C2CC1OC(C)=O (stereo not drawn),-0.43,0.69,-0.03,-1.02,0.11,-0.04
O=C(Nc1ccc(N2CCC(C(=O)N3CCOCC3)CC2)cc1)c1cnc(Oc2ccccc2)nc1,0.2,0.87,0.06,-0.13,0.13,-0.24
NCC1CCC(CNc2nc(NCc3ccccc3OC(F)(F)F)ncc2[N+](=O)[O-])CC1 (stereo not drawn),0.62,-0.56,0.19,3.29,-0.1,1.01
O=C(Nc1ccnc(NC(=O)C2CC2)c1)c1c(Cl)cccc1Cl,5.46,6.9,0.54,6.06,0.23,4.28
CNC(=O)COc1cc2cc(Nc3nc(N4CCC(C(=O)N(C)C)CC4)ncc3Cl)cc(OC)c2n(C)c1=O,-0.18,-0.4,0.17,-0.71,0.01,-0.26
N#Cc1ccc(C#CC[C@@H](C#N)NC(=O)[C@@H]2CCCCN2)cc1F,-0.78,0.23,0.14,-0.69,0.24,-0.05
COCCN1CCN(CCn2ccc(Nc3ncc4c(n3)-c3c(nn(C)c3-c3ccccc3)C[C@H]4C)n2)CC1,2.08,3.1,5.97,0.86,1.18,2.79
COc1cc(-c2cn(C)c(=O)c3cnccc23)cc(OC)c1CN(C)C,0.24,0.43,0.32,0.06,0.23,0.56
